Measurements: PMC8384837, “Expanding the binding specificity for RNA recognition by a PUF domain”

How the values were obtained:
Assay in all cases: yeast three-hybrid, YBZ-1, SC-Leu-His + 0.5 mM 3-AT, 4 days
Settings in all cases: tags: N-Gal4 AD-HA kept; label: inside an RPR1-promoter hybrid RNA with tandem MS2 sites; ssRNA
PUM1 PUF domain R8-RGR = PUM1 PUF domain R8-RGR (Homo sapiens, UniProt Q14671 828-1176, N1122R;Y1123G;Q1126R)
Method in brief: (§1)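 Matching RNA elements and Pumilio-1 PUF domain libraries, randomized at the three base-contacting residues of every repeat, were co-expressed from a centromeric plasmid in strain YBZ-1 (LexA–MS2 coat fusion, HIS3 reporter). The repeat regions were PCR-amplified and Illumina-sequenced from cells grown four days on SC-Leu (input) or SC-Leu-His + 0.5 mM 3-AT (selection). The interaction score is the log change in variant frequency from input to selection. It is computed in log2, with a pseudocount of 1 for absent variants.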

PUM1 PUF domain R3-EWE = PUM1 PUF domain R3-EWE (Homo sapiens, UniProt Q14671 828-1176, C935E;R936W;Q939E)
Method in brief: as §1

PUM1 PUF domain R7-KRG = PUM1 PUF domain R7-KRG (Homo sapiens, UniProt Q14671 828-1176, S1079K;N1080R;E1083G)
Method in brief: as §1

PUM1 PUF domain R7-TVG = PUM1 PUF domain R7-TVG (Homo sapiens, UniProt Q14671 828-1176, S1079T;N1080V;E1083G)
Method in brief: as §1

PUM1 PUF domain R5-RQC = PUM1 PUF domain R5-RQC (Homo sapiens, UniProt Q14671 828-1176, C1007R;R1008Q;Q1011C)
Method in brief: as §1

PUM1 PUF domain R5-DHW = PUM1 PUF domain R5-DHW (Homo sapiens, UniProt Q14671 828-1176, C1007D;R1008H;Q1011W)
Method in brief: as §1

PUM1 PUF domain R5-RFD = PUM1 PUF domain R5-RFD (Homo sapiens, UniProt Q14671 828-1176, C1007R;R1008F;Q1011D)
Method in brief: as §1

Chain of PUM1 PUF domain R5-RQC (Q14671 828-1176 C1007R/R1008Q/Q1011C): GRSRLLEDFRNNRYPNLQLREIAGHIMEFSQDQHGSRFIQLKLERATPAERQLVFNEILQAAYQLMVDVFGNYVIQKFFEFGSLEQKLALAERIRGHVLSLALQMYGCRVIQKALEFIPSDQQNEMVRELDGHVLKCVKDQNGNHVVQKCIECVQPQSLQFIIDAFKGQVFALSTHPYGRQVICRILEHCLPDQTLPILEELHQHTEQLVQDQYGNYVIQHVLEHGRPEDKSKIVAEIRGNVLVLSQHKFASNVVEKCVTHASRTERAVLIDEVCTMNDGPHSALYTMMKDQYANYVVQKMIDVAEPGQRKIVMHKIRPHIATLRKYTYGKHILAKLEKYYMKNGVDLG
Chain of PUM1 PUF domain R5-DHW (Q14671 828-1176 C1007D/R1008H/Q1011W): as the sequence (Q14671 828-1176 C1007R/R1008Q/Q1011C) above, with R180D, Q181H, C184W counted along it
Chain of PUM1 PUF domain R5-RFD (Q14671 828-1176 C1007R/R1008F/Q1011D): as the sequence (Q14671 828-1176 C1007R/R1008Q/Q1011C) above, with Q181F, C184D counted along it
Chain of PUM1 PUF domain R8-RGR (Q14671 828-1176 N1122R/Y1123G/Q1126R): as the sequence (Q14671 828-1176 C1007R/R1008Q/Q1011C) above, with R180C, Q181R, C184Q, N295R, Y296G, Q299R counted along it

With “GGCUAGAACUAGUGGAUCCCCCGGCGCCCGGCGGCUCGAGCCCGGGUAAGCGUAAAUAGUCUGCAUGCCGCCGGGCGCCAUGCCUGCAGGUCGACUCUAGAAAACAUG” as the sequence, how does the binding signal (PUM1 PUF domain R8-RGR) read?
Its binding signal is 2.53 log2 enrichment (interaction score).

For “GGCUAGAACUAGUGGAUCCCCCGGCGCCCGGCGGCUCGAGCCCGGGUAAGUGUAAGUAGUCUGCAUGCCGCCGGGCGCCAUGCCUGCAGGUCGACUCUAGAAAACAUG”, which binding signal (PUM1 PUF domain R3-EWE) is on record?
Its binding signal is 4.74 log2 enrichment (interaction score).

What does the source list for “GGCUAGAACUAGUGGAUCCCCCGGCGCCCGGCGGCUCGAGCCCGGGUAAGUUUAAAUAGUCUGCAUGCCGCCGGGCGCCAUGCCUGCAGGUCGACUCUAGAAAACAUG”?
binding signal (PUM1 PUF domain R7-KRG): 2.98 log2 enrichment (interaction score); binding signal (PUM1 PUF domain R7-TVG): 4.37 log2 enrichment (interaction score)

Which results are given for “GGCUAGAACUAGUGGAUCCCCCGGCGCCCGGCGGCUCGAGCCCGGGUAAGUGUUAAUAGUCUGCAUGCCGCCGGGCGCCAUGCCUGCAGGUCGACUCUAGAAAACAUG”?
binding signal (PUM1 PUF domain R5-RQC): 4.83 log2 enrichment (interaction score); binding signal (PUM1 PUF domain R5-DHW): 3.46 log2 enrichment (interaction score); binding signal (PUM1 PUF domain R5-RFD): 4.39 log2 enrichment (interaction score)
